Compound activity deposited in PubChem BioAssay by several laboratories.
NOD2 RIPK2 PPI: NOD2-RIPK2 binding disruptors in cells, primary screen, fluorescence, CHO cells, BLA complementation; Receptor-interacting serine/threonine-protein kinase 2 (Homo sapiens), O43353; CCF4 ratio; inhibition, % at 4.98 µM; 0.38% of 360,000 active; AID 624267, 2012; in the data active means inhibition above about 21%
TLR4-MyD88 BLA: inhibitors of TLR4-MyD88 association in cells, primary screen, cell-based, HeLa CL3-4, BLA complementation, FRET ratio | AID 861, 2007 | Toll-like receptor 4 (Homo sapiens) + Myeloid differentiation primary response protein … | inhibition, % at 8.4 µM | HeLa CL3-4 TLR4/MyD88 BLA complementation | 0.18% of 200,000 active; in the data active means inhibition above about 25%
ANO1 block: TMEM16A chloride channel inhibitors, primary screen, cell-based, HTS. Anoctamin-1 (Mus musculus), Q8BHY3. HEK293 TMEM16A/YFP iodide influx fluorescence, ionomycin. normalized B-score (activity score, 25-100; higher = stronger inhibition) at 10 µM. 1.2% of 310,000 active;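 active means ratio plate-corrected score three or more library SD toward inhibition, starting fluorescence score within five deviations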;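 further: score derived from kinetic fluorescence span divided by baseline fluorescence per well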
HTR2A ag: mouse Htr2a agonists via beta-arrestin recruitment, primary screen, cell-based, luminescence. activation, % at 7.6 µM. 0.66% of 360,000 active. CHO-K1 mHTR2A beta-arrestin complementation; percent of 30 µM serotonin response. 5-hydroxytryptamine receptor 2A (Mus musculus), P35363;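 active means activation above a run cutoff, the mean activation of all tested compounds plus 3 SD, cut at about 14% in these data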
Target sequence (P35363 whole entry, looked up): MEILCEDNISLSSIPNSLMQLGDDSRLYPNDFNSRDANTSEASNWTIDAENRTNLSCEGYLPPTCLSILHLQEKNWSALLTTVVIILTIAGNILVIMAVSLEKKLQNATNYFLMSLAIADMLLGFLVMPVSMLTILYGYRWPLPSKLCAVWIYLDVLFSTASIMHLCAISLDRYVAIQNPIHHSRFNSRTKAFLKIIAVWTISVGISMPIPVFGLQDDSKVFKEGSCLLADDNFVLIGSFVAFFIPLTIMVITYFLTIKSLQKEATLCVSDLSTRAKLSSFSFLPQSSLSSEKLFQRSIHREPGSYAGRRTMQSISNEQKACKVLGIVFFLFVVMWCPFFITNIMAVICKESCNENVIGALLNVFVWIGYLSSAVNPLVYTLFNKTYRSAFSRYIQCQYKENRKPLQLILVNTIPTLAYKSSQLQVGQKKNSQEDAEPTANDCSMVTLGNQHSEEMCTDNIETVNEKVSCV
TLR9-MyD88 block: inhibitors of TLR9-MyD88 association in cells, primary screen, cell-based, CHO, BLA complementation, fluorescence. inhibition, % at 4.98 µM. AID 504734, 2011. 0.21% of 340,000 active. CCF4 FRET ratio;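 active means inhibition above the mean over all tested compounds plus 3 SD, cut at about 21% in these data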
ANO1 activ: TMEM16A chloride channel activators or potentiators, primary screen, cell-based, HTS; HEK293 TMEM16A/YFP-H148Q/I152L, iodide quench fluorescence; hits give low values; B-score at 10 µM; 0.3% of 340,000 active;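 active means fluorescence-ratio B-score plate-corrected deviation score at least 3 library SD below zero, with starting fluorescence score within 5 deviations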;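 further: channel opened by trigger with iodide after compound preincubation; score built on the fluorescence ratio of max minus min over baseline; more negative score means more quench and so TMEM16A activation or potentiation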
MOR ag counter: OPRM1 agonists via beta-arrestin recruitment, confirmation, counter-screen for mouse HTR2A agonist project, cell-based, luminescence, single concentration | shares compounds with HTR2A ag | 5.3% of 2,300 active | U2OS OPRM1 beta-arrestin PathHunter; DMSO 0%, DAMGO 9.3 µM 100% | activation, % at 9.3 µM;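 active means mean activation above the mean of DMSO-only wells plus 3 SD, cut at about 0.5% in these data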
m5-HT2A ag conf: mouse HTR2A agonists, beta-arrestin recruitment, confirmation, cell-based, luminescence, CHO-K1 PathHunter, triplicate; activation, % at 7.6 µM; 19% of 2,300 active; AID 624381, 2012; DMSO 0%, 30 µM serotonin 100%; shares compounds with HTR2A ag;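 active means mean activation across triplicates above the hit threshold derived in the original primary screen, cut at about 15% in these data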
Hits are given with their value; 0 = inactive; - = no result given. An excerpt weighted towards active compounds, which were near 2.4% of everything screened.

SMILES	NOD2 RIPK2 PPI	TLR4-MyD88 BLA	ANO1 block	HTR2A ag	TLR9-MyD88 block	ANO1 activ	MOR ag counter	m5-HT2A ag conf
Cc1cc2c3c(c1C)C1(C(=O)N3C(C)(C)CC2C)C(C#N)=C(N)Oc2cc(O)ccc21 (configuration not stated)	0	0	0	25	0	0	0	0
Cc1cc(C)c(NC(=S)NCCCSC2CCCCC2)c(C)c1	0	0	0	0	0	0	-	-
Cn1c(CN(O)S(=O)(=O)c2ccc(Cl)cc2)nnc1C(F)(F)F	0	-	0	0	0	0	-	-
CCOC(=O)c1cnc(SCC(=O)OC)nc1N	0	0	0	26	0	0	0	0
CN(C)Cc1c(C(C)(C)O)[nH]c2ccc(C(F)(F)F)cc12	0	-	-	23	0	0	0	20
CC(C)(C)N=C1SCC(C)(/C=N/O)S1 (configuration not stated)	0	0	0	16.5	0	0	0	0
c1csc(-c2nc(-c3ccc(-c4ccon4)s3)no2)c1	0	-	0	0	0	0	-	-
Cc1ccc(NC(=O)Cn2cc(C(=O)C3CC3)c3ccccc32)c(C)c1	0	-	0	0	0	0	-	-
CCCCCCCC/C=C\CCCCCCCC(=O)NCCc1ccc(O)c(O)c1	0	-	0	34	0	0	0	170
CCOC(=O)c1ccc(NC(=O)Cn2nc(C)c3ccccc3c2=O)cc1	0	-	0	0	0	0	-	-
CCCn1c(=O)c2[nH]c(-c3ccc(OCC(=O)Nc4ccc(C#N)cc4)cc3)nc2n(CCC)c1=O	0	-	0	16	0	0	0	0
O=C(Nc1ccccc1)Nc1nnc(-c2cccs2)s1	0	0	0	21.3	0	0	0	0
O=C(Cc1cccs1)N1CCN(C(=O)C2CCCO2)CC1 (configuration not stated)	0	0	0	0	0	0	-	-
Cc1ccn2cc(C(=O)N3CCCC(Nc4ccc(F)cc4)C3)nc2c1 (configuration not stated)	0	-	0	18.5	0	0	0	0
Cc1cc(C)cc(CC(CC(=O)Nc2ccc(Cl)cc2)C(=O)O)c1 (configuration not stated)	0	-	0	0	0	0	-	-
CCC(=O)Nc1nc2n(n1)C(c1ccc(OC)cc1)C=C(c1ccccc1)N2 (configuration not stated)	-	0	0	-	-	-	-	-
O=C(N/N=C/c1cc2c(cc1[N+](=O)[O-])OCO2)c1ccc2c(c1)OCO2	0	-	0	0	0	0	-	-
COC(=O)CN1C(c2ccc(Cl)cc2)=Nc2ccc(Cl)cc2C1c1ccccc1 (configuration not stated)	0	0	0	15	0	0	0	0
O=C(Cc1ncc(C(F)(F)F)cc1Cl)NCc1ccco1	0	0	0	0	0	0	-	-
COc1cc(/C=N/Nc2ccc(C(F)(F)F)cn2)ccc1O	0	0	0	0	0	0	-	-
Nc1ccc(-c2nc(-c3ccccc3)nc3ccccc23)cc1	0	-	0	0	0	-	-	-
CCO/C=C1/C(=O)N(Cc2ccccc2)C(=O)c2ccccc21	0	0	0	0	0	0	-	-
Cc1ccc(OCC(=O)NNC(=O)C2CCN(c3ncnc4sc(C)c(C)c34)CC2)cc1	0	-	0	0	0	0	-	-
O=C(C1CCC(CNc2c(N3CCCCC3)c(=O)c2=O)CC1)N1CCCCC1 (configuration not stated)	0	-	0	19	0	0	0	0
O=[N+]([O-])c1c(Nc2ccccc2)ccc2nonc12	0	0	0	23	0	0	0	0
SMILES	NOD2 RIPK2 PPI	TLR4-MyD88 BLA	ANO1 block	HTR2A ag	TLR9-MyD88 block	ANO1 activ	MOR ag counter	m5-HT2A ag conf
COC(=O)CCC(=O)NNC(=O)c1ccc([N+](=O)[O-])cc1	0	0	0	14	0	0	0	0
CC(C)(C)c1ccc(C(=O)NCc2ccc(Cl)cc2)cc1	0	0	0	0	0	0	-	-
CCc1ncc(C)[nH]1	-	-	0	-	-	-	-	-
C=CCN(c1ccc(C(=O)N2CCN(c3ccc(F)cc3)CC2)cc1)S(C)(=O)=O	0	0	0	0	0	0	-	-
C=C(C)COc1ccc(-c2nc(N)nc(C)c2-c2ccc(OC)cc2)c(O)c1	0	0	0	18	0	0	0	0
COc1cccc(N2CCN(C(=O)c3ccc(CS(=O)Cc4ccc(Cl)cc4)o3)CC2)c1 (configuration not stated)	0	-	0	0	0	0	-	-
Cc1cc(N(CN2CCCC2=O)C(=O)c2ccccc2)no1	0	0	0	19	0	0	0	0
CC(/C=N/n1c(-c2ccncc2)n[nH]c1=S)=C\c1ccco1	0	-	0	20.2	-	0	0	0
Cc1ccc(/C(=N\S(=O)(=O)c2ccc(Br)cc2)Nc2ccccc2C)cc1	0	-	0	14.6	0	0	0	0
CC(=O)Nc1sc2c(c1C(c1ccccc1Cl)N1CCN(CCO)CC1)CCCC2 (configuration not stated)	0	0	0	0	0	0	-	-
CCCCNC(=O)c1ccc2nc(CC)c(N(CC)CCN(C)C)n2c1	0	-	-	0	-	-	-	-
Cn1c(SCC(=O)Nc2cccc(F)c2)nc2c([nH]c3ccccc32)c1=O	0	0	0	0	0	0	-	-
O=C(CN1C(=O)/C(=C/c2ccc(Cl)cc2)SC1=S)NC1C=CS(=O)(=O)C1 (configuration not stated)	0	-	0	15.3	0	0	0	0
O=[N+]([O-])c1cccnc1Oc1ccc(C2SCCS2)cc1	0	-	0	0	0	0	-	-
Cc1ccsc1C(=O)N1CCCC(C)(C(=O)O)C1 (configuration not stated)	0	-	-	15	-	-	0	0
Cc1c(C(=O)Nc2ccc(-c3nnc4n3CCCCC4)cc2)oc2ccc(Br)cc12	0	0	0	18.4	0	0	0	0
Cc1nnc2ccc(N3CCC4(CC3)OCCO4)nn12	0	0	0	0	0	0	-	-
O=C(Nc1cccc(F)c1)C1CCN(S(=O)(=O)c2cccc3nonc23)CC1	0	-	0	0	0	0	-	-
